This is an account of results in ChEMBL document CHEMBL3988442, “University of Dundee, Small-Polar-MMV Screening Library” (2021).

About 13,000 (27%) of roughly 48,000 compounds showed an effect of 50% or more. The list shows a part of the results.

This experiment has as its system Wolbachia pipientis. Nature of the experiment: Anti-Wolbachia Cell-Based Screen. More on the design: scale not given: in the data most compounds retested in dose-response had high values. It counts as functional. Conditions: 5 µM.
As to `Cc1nn(C)c(C)c1C1CCCN1C(=O)c1cc[nH]n1` (configuration not stated), the “Percent Effect” value is on record as -0.5637%. For `COC(=O)CCN1CCCC1c1ccccc1Cl` (configuration not stated) the value was -1.683%; for `O=C(O)C(F)(F)F.O=C(O)C(F)(F)F.c1ccc(CN2CCOCC3(CCN(C4CCOCC4)C3)C2)cc1` (configuration not stated), -14.02%. Regarding `Cc1cccc(CN2C(=O)CCC23CCN(C(=O)NC(C)C)CC3)n1.O=C(O)C(F)(F)F`, the “Percent Effect” value is 107.8%. For `COCCC(=O)Nc1nccn1Cc1ccc(Br)cc1` the value was -0.6439%. To `CCCNC(=O)CCNC(=O)c1ccccc1N1CCOCC1` belongs 6.654%. Consider `COCc1cn([C@@H]2c3ccccc3C3(CCNCC3)[C@H]2O)nn1`, for which the “Percent Effect” value is reported as -6.385%. For `CC1CCN(CC(=O)NC2CCN(C(C)c3ccccc3)CC2)CC1.Cl` (configuration not stated) the value was 112.7%; for `CNC(=O)[C@@H](c1ccccc1)N1CCC[C@H]1C(=O)NC1CCCCC1.Cl`, 13.78%. To `CCc1nnsc1C(=O)N1CCCN(Cc2ccccc2)CC1` belongs -10.59%; to `CC(=O)N1CCN(C(=O)C(C)n2cncn2)CC1` (configuration not stated), 5.614%. To `Cn1cc(CN2CCC(c3cc(COc4ccc(Cl)cc4)[nH]n3)C2)cn1` (configuration not stated) belongs 120.4%; to `O=C(NC[C@H]1CCCO1)c1ccc(S(=O)(=O)N2C[C@@H]3C[C@H]2CN3)cc1`, -5.829%; to `O=C(NCCN1CCOCC1)c1cc(-c2ccccc2Cl)[nH]n1`, 0.5934%. As for `CCN(C(=O)CN1CCCC1Cc1ccccc1)c1ccccc1` (configuration not stated), the “Percent Effect” value is 22.38%. For `CCc1nnc(CN2CCN(c3cccc(OC)c3)C(=O)C2)o1` the value was 104.5%; for `O=C(O)c1cccnc1N1CCN(Cc2ccc(F)cc2)C(CCO)C1` (configuration not stated), -1.62%. For `Cc1ccsc1CCNC(=O)CCC(=O)NC1CCCC1` the value was -4.731%.

For `CSc1cc(CNC(=O)CCOc2ccccc2C)ccn1`, the “Percent Effect” value was 2.605%. To `O=C(O)C(F)(F)F.O=C([C@@H]1COC[C@H]2CN(C3CCOCC3)C[C@H]21)N1CCCCO1` belongs -37.74%. For `O=C1CC(NS(=O)(=O)N2CCOCC2)CN1Cc1ccc(F)cc1` (configuration not stated) the value was -0.715%; for `Cc1cc(C2CCCN2c2ncc(C(N)=O)cc2Cl)no1` (configuration not stated), -5.991%. For `CCn1c(N)nc2cc(C(=O)NCCc3sccc3C)cnc21` the value was 9.086%.

Regarding `Cc1noc(C)c1C(=O)N1CCCN(C)c2ccc(Cl)cc21`, the “Percent Effect” value was found to be 90.03%. For `COC(=O)c1cnc(/C=C/c2ccc(C(=O)O)cc2)s1` the value was -4.44%; for `COCCS(=O)(=O)N(Cc1ccsc1)c1ccccc1`, -9.25%; for `CCN1CCN(C)C(=O)C12CCN(Cc1cccc(C)c1)CC2.O=C(O)C(F)(F)F`, -18%. For `COCCn1cc(C(=O)N2CCCC2c2cnn(C)c2)ccc1=O` (configuration not stated) the value was -26.74%; for `CC(=O)N1CC(=O)N(c2cnn(C)c2)CC12CCN(CC1CC1)C2.O=C(O)C(F)(F)F` (configuration not stated), -1.209%.

On to `Cn1nccc1C(=O)N1CCOC(Cc2cccc(C(F)(F)F)c2)C1` (configuration not stated), for which the “Percent Effect” value is given as -3.764%. To `COCCN1C(=O)CO[C@@H]2CN(S(=O)(=O)c3ccccc3)C[C@H]21` belongs 3.273%; to `Cc1cc(I)cnc1NC(=O)C(C)(C)C`, -4.531%.

Take `COCCC(=O)N(C)CCC1=CCN(C)CC1`: the “Percent Effect” value is 102.2%.

In the case of `CS(=O)(=O)C1CCN(S(=O)(=O)c2ccc(F)c(F)c2)C1` (configuration not stated), the “Percent Effect” value is on record as 88%. In the case of `c1ccc(-c2noc(CN3CCOC(Cn4cccn4)C3)n2)nc1` (configuration not stated), the “Percent Effect” value was 10.47%.

On to `Cc1c[nH]c(CN(C)C(C(=O)O)c2c(F)cccc2OC(C)C)n1` (configuration not stated), for which the “Percent Effect” value is 2.457%.

Turning to `CC(C)[C@H](CO)Nc1nccc(-c2c[nH]nc2-c2ccncc2)n1`, the “Percent Effect” value was 88.77%. For `Cc1n[nH]cc1CNC1(c2ccc(F)cc2)CCCC1` the value was 2.933%; for `CN(C)C(=O)Cc1nc(CN2CCCCC2Cn2cncn2)cs1` (configuration not stated), -10.91%; for `CCc1ccc(CN2CCN(c3ncc(Cl)cn3)CC2)nc1`, -9.614%. In the case of `COc1ccc(CN(C(=O)C(C)SC)c2cnn(C)c2)c(OC)c1` (configuration not stated), the “Percent Effect” value is on record as -2.56%.

`Cn1cc(C(C)(O)CNC(=O)c2ccc(Br)s2)cn1` (configuration not stated): the “Percent Effect” value came to 0.7525%. To `COCCOc1ccc(Cl)c(C(=O)N2CCN(CCO)CC2)n1` belongs 97.38%; to `O=C1CCCCCN1CCc1nc(-c2cccnn2)no1`, 101.6%; to `Cc1cc(C)c(C)c(OCCCNC(=O)NC(C)c2nncn2C)c1` (configuration not stated), 4.914%. For `O=C(C1CSc2ccccc2O1)N1CCN(CCO)CC1` (configuration not stated) the value was -0.8425%. To `CCCOCCn1ncc(N2CCc3ccccc3C2)cc1=O` belongs -4.867%. In the case of `Cc1ccc(N2CCCC(NCc3cnc(C)s3)C2)nn1` (configuration not stated), the “Percent Effect” value was 95.67%. `CC(C)(C)n1cc(CNC2CCN(C(=O)c3ccoc3)CC2)cn1.Cl`: the “Percent Effect” value came out at 4.064%.

On to `CN(Cc1cccnc1)[C@@H]1CN(Cc2ccccn2)[C@@H]2CCCO[C@H]12`, for which the “Percent Effect” value was found to be 150.6%.

On to `FC(F)(F)c1nnc2n1CCN(c1nc(C3CC3)ns1)C2`, for which the “Percent Effect” value was 7.167%.

For `CCN(CC)CCNc1c(-c2ccccc2)c(=O)c1=O`, the “Percent Effect” value stood at 104.3%.

In the case of `CC(=O)c1cc(C(=O)NC2(c3ccccc3)CCC2)n(C)c1`, the “Percent Effect” value worked out at -2.692%. To `OC[C@H]1CN(Cc2c(Cl)cncc2Cl)C[C@H]1CN1CCOCC1` belongs 11.24%; to `CC(C)(C)c1cc(C(=O)N2CCC(c3cnccn3)CC2)[nH]n1`, 96.1%; to `CCN(Cc1ccccc1)C(=O)CN1CCCC(Cn2cncn2)C1` (configuration not stated), 3.711%. To `CCn1ccnc1CN(C)C(C(=O)O)c1ccc(C(C)(C)C#N)cc1` (configuration not stated) belongs -18.43%; to `Cn1cnnc1S(=O)(=O)C1CCN(S(=O)(=O)C2CC2)CC1`, -4.739%. With `CCn1cnnc1CNC(=O)N1CCOC(c2ccc(Cl)cc2)C1` (configuration not stated), the “Percent Effect” value was -28.88%. To `CC(C)C(=O)N1CCc2onc(C(=O)NCCN(C)C)c2C1.O=C(O)C(F)(F)F` belongs 7.945%; to `CCC[C@@H]1CN(Cc2cnc(-c3cccs3)nc2)C[C@H]1C(=O)O`, -4.575%. For `CNc1snc(C)c1C(=O)N1CCCC(n2ccnc2C(C)C)C1` (configuration not stated), the “Percent Effect” value came to 1.946%. To `Cn1ccnc1C1CCCN(C(=O)c2ccc3nccnc3c2)C1` (configuration not stated) belongs 95.06%; to `c1ccc(OCCCN2CCOC(CNc3cccnn3)C2)cc1` (configuration not stated), 96.43%; to `CN1C(Cn2cccn2)C[C@@H]2CN(Cc3nccs3)CC[C@@H]21` (some centres not stated), 108%. Consider `CCC1COCCN1C(=O)NCc1cccc(-c2cnn(C)c2)c1` (configuration not stated), for which the “Percent Effect” value is reported as -16.85%.

With `CCOc1cccc(C(=O)Nc2ccncc2)c1`, the “Percent Effect” value turned out to be 88.42%.
